A selection: hits, their analogues and other compounds. The true share with any hit is near 19%.
TDP1 cell CPT: qHTS for Inhibitors of human tyrosyl-DNA phosphodiesterase 1 (TDP1): qHTS in cells in presence of CPT | chicken DT40 Tdp1-/-;hTDP1 cells + 20 nM CPT, ATP luminescence, 48 h | Potency, µM (highest dose often 46.2 µM), for the others: at the highest dose activity change, negative = growth inhibition, hits mostly inhibitors | 12% of 420,000 active; note: potency is the fitted concentration of half-maximal effect; nearly all actives have a fitted effect of over 55% in size
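Chicken DT40 Tdp1-/- cells stably complemented with human TDP1 were seeded at 400 cells/well in medium containing 20 nM camptothecin, exposed to pin-transferred compounds, and grown at 37 °C for at least 48 hr. Viability was read as ATP luminescence.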
HT1080-NT tox: qHTS for induction of synthetic lethality in tumor cells producing 2HG: qHTS for the HT-1080-NT fibrosarcoma cell line | 1.6% of 360,000 active | Potency, µM (titrated, usually from 46.1 µM), inactives show top-dose activity, negative = less viability, hits mostly cytotoxic | AID 686970, 2013 | HT-1080-NT fibrosarcoma viability, CellTiter-Glo ATP luminescence, 48 h;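 note: NT is the 2HG producing partner of a matched IDH1 knockdown line; potency is the fitted concentration of half-maximal effect; 0% = DMSO-treated cells and -100% = media-only wells without cells; nearly all actives have a fitted effect of over 55% in size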
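Compounds were tested in concentration-response format on HT-1080-NT cells for 48 hours at 37 degrees C. Cell viability came from CellTiter-Glo luminescence; curves were classified by r2, response magnitude and activity.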
HT1080 IDH1KD tx: qHTS for induction of synthetic lethality in tumor cells producing 2HG: qHTS for the HT-1080-IDH1KD cell line. Potency, µM (series often up to 46.1 µM), for the others: at the highest dose activity, negative = toxicity, hits mostly cytotoxic. HT-1080 IDH1 knockdown viability, ATP luminescence, 48 h. 2% of 360,000 active;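 note: potency is the fitted concentration of half-maximal effect; 0% = DMSO wells and -100% = cell-free medium wells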
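Cytotoxicity counter-line: IDH1KD HT-1080, 48 h, CellTiter-Glo. Curves classed by r2, magnitude and activity.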
IL-1B inflam inh: qHTS for Inhibitors of Inflammasome Signaling: IL-1-beta AlphaLISA Primary Screen; THP-1 LPS/ATP IL-1B secretion, AlphaLISA, 16 h; stronger effect = lower value; 4.7% of 360,000 active; activity change, % at 57.5 µM; in the data active = activity change below about -50%; inconclusive = mostly about -30% to -49%
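Secreted IL-1B measured by AlphaLISA bead assay after 16 h compound exposure of THP-1 cells; compounds (final up to 57.5 uM) added 1 h before LPS (250 ng/mL) and ATP (1.25 mM) stimulation; lower signal means less secretion.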
TDP1 cell noCPT: qHTS for Inhibitors of human tyrosyl-DNA phosphodiesterase 1 (TDP1): qHTS in cells in absence of CPT; DT40 Tdp1-/- hTDP1 cells, no CPT, ATP luminescence, 48 h; Potency, µM (doses to about 46.2 µM), for inactives: at the highest dose activity change, negative = growth inhibition, usual class: inhibitors; 15% of 420,000 active; note: potency is the fitted concentration of half-maximal effect; nearly all actives have a fitted effect of over 55% in size
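Chicken DT40 Tdp1-/- cells complemented with human TDP1, screened without camptothecin (DMSO vehicle only), 400 cells/well. Compounds pin-transferred, cells incubated at 37 °C for at least 48 hr. Growth read as ATP-dependent luminescence (CellTiter-Glo, 30 min at RT).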
* hit, by the source's call; [ ] = remark or other dose. Unless noted, calls come from the whole dose curve; as a rule, active = well fitted curve in the direction sought with a large enough effect; inconclusive = small, poorly fitted or top-dose-only effect, or another doubt; inactive = no such curve, though single readings can be large; an effect the other way counts as inactive or inconclusive. Unless noted, % is set by controls: 0 for no effect and ±100 for the full control effect.

O=C(CSc1nnc(-c2ccc(Br)cc2)o1)N1CCN(C(=O)c2ccco2)CC1 was read as TDP1 cell CPT inconclusive, HT1080-NT tox 3%, HT1080 IDH1KD tx 3%, IL-1B inflam inh 13 and TDP1 cell noCPT 18µM*.
Screening CCOC(=O)c1c(C2COc3ccccc3O2)csc1NC(=O)c1ccco1 (stereo unspecified) returned TDP1 cell CPT 14µM*, HT1080-NT tox 23%, HT1080 IDH1KD tx 2%, IL-1B inflam inh -54* and TDP1 cell noCPT 11µM*.
`O=c1oc2ccc(NS(=O)(=O)c3cccc4cccnc34)cc2s1` gave TDP1 cell CPT 21µM*, HT1080-NT tox -15%, HT1080 IDH1KD tx -13%, IL-1B inflam inh 0 and TDP1 cell noCPT 23µM*.
COCCn1nnnc1CN(CCc1ccccc1)Cc1cc2ccc(C)cc2[nH]c1=O was read as TDP1 cell CPT inconclusive, HT1080-NT tox -2%, HT1080 IDH1KD tx 0%, IL-1B inflam inh 0 and TDP1 cell noCPT 26µM*.
COc1ccc(/C(C)=N/NC(=S)Nc2cc(C)ccc2C)cc1 was read as TDP1 cell CPT 23µM*, HT1080-NT tox -10%, HT1080 IDH1KD tx -6%, IL-1B inflam inh 13 and TDP1 cell noCPT 23µM*.
For CC1CCN(CCCCOc2ccc(Br)cc2)CC1 the results were TDP1 cell CPT inconclusive, HT1080-NT tox -7%, HT1080 IDH1KD tx -12%, IL-1B inflam inh -10 and TDP1 cell noCPT inconclusive.
COc1ccc(-c2noc(C3CCCN(C(=O)CCc4ccccc4)C3)n2)cc1 (stereo unspecified) was read as TDP1 cell CPT 18µM*, HT1080-NT tox -5%, HT1080 IDH1KD tx -16%, IL-1B inflam inh -22 and TDP1 cell noCPT inconclusive.
O=C(NCc1cc(C(F)(F)F)ccc1Cl)c1cccc2c1C(=O)c1ccc(N3CCOCC3)cc1S2(=O)=O was read as TDP1 cell CPT 18µM*, HT1080-NT tox 0%, HT1080 IDH1KD tx 0%, IL-1B inflam inh 9 and TDP1 cell noCPT 21µM*.
Screening CCc1cc2c(cc3c(=O)n(CC(=O)N4CCCCC4)ncn32)s1 returned TDP1 cell CPT -23% and TDP1 cell noCPT inconclusive.
`COc1ccccc1N(C)S(=O)(=O)c1ccc(C(=O)N(C)Cc2ccc(Cl)s2)cc1` gave TDP1 cell CPT 23µM*, HT1080-NT tox -9%, HT1080 IDH1KD tx -12%, IL-1B inflam inh inconclusive and TDP1 cell noCPT 15µM*.
For O=C(Nc1ccc(-c2nc3cccnc3s2)cc1)c1ccc(Br)o1 the results were TDP1 cell CPT 12µM*, HT1080-NT tox 19%, HT1080 IDH1KD tx -5%, IL-1B inflam inh 2 and TDP1 cell noCPT 8.2µM*.
For Cc1ccc(CN2CCc3nnc(C(C)NC(=O)c4cc(F)ccc4F)n3CC2)o1 (stereo unspecified) the results were TDP1 cell CPT 12% and TDP1 cell noCPT -8%.
COc1ccc(CCNC(=O)c2cc(C)oc2C)cc1 was read as TDP1 cell CPT 22%, HT1080-NT tox inconclusive, HT1080 IDH1KD tx 22%, IL-1B inflam inh -25 and TDP1 cell noCPT -6%.
Screening COc1ccnc(Oc2ccc(C)cc2C)c1C#N returned TDP1 cell CPT -28%, HT1080-NT tox -18%, HT1080 IDH1KD tx 12%[9.24 µM], IL-1B inflam inh -14 and TDP1 cell noCPT inconclusive.
Cc1ccc(Cl)cc1N1CCN(CCCNC(=O)Cn2ncc3c([nH]c4ccccc43)c2=O)CC1 was read as TDP1 cell CPT 15µM* and TDP1 cell noCPT 8.2µM*.
For CC12CN3CC(C)(CN(C1)C3c1ccc([N+](=O)[O-])o1)C2=O (stereo unspecified) the results were TDP1 cell CPT -8%, HT1080-NT tox 9%, HT1080 IDH1KD tx 3%, IL-1B inflam inh 10 and TDP1 cell noCPT 21%.
`CCN(CC)S(=O)(=O)c1cc(OC)ccc1N=Nc1ccc(O)c2ncccc12` gave TDP1 cell CPT 7.3µM*, HT1080-NT tox inconclusive, HT1080 IDH1KD tx inconclusive, IL-1B inflam inh 34 and TDP1 cell noCPT inconclusive.
Screening CC1(NS(=O)(=O)c2ccc(Cl)s2)CCS(=O)(=O)C1 (stereo unspecified) returned TDP1 cell CPT -19%, HT1080-NT tox -2%, HT1080 IDH1KD tx -7%, IL-1B inflam inh -7 and TDP1 cell noCPT -20%.
For O=C(O)CC/C(=N\Nc1ccc(S(=O)(=O)N2CCCC2)cc1[N+](=O)[O-])c1cccs1 the results were TDP1 cell CPT -26%, HT1080-NT tox inconclusive, HT1080 IDH1KD tx 33µM*, IL-1B inflam inh 9 and TDP1 cell noCPT -30%.
O=C(Nc1nc(-c2ccc(S(=O)(=O)N3CCCC3)cc2)cs1)c1cccs1 was read as TDP1 cell CPT inconclusive, HT1080-NT tox 0%, HT1080 IDH1KD tx -14%, IL-1B inflam inh inconclusive and TDP1 cell noCPT 15µM*.
For Cc1ccc(O)c(C(=O)c2cnc3c(c2)CN(CCC(C)C)C(=O)N3)c1 the results were TDP1 cell CPT 10µM*, HT1080-NT tox inconclusive, HT1080 IDH1KD tx inconclusive, IL-1B inflam inh -15 and TDP1 cell noCPT 12µM*.
Screening CC(=O)N1CCc2c(sc(NC(=O)CSc3ccccc3)c2-c2nc3ccccc3s2)C1 returned TDP1 cell CPT 13µM* and TDP1 cell noCPT 10µM*.
Screening CCOc1ccc2[nH]c(C(=O)N/N=C/c3ccc(OC)cc3)cc2c1 returned TDP1 cell CPT 0.58µM*, HT1080-NT tox 0.92µM*, HT1080 IDH1KD tx 1.3µM*, IL-1B inflam inh 63 and TDP1 cell noCPT 0.58µM*.
CC(=O)Nc1cncc(-c2cccc(C(=O)N3CCOCC3)c2)n1 was read as TDP1 cell CPT -37%, HT1080-NT tox -2%, HT1080 IDH1KD tx 1%, IL-1B inflam inh -3 and TDP1 cell noCPT 6.5µM*.
`CC1CCN(S(=O)(=O)c2ccc(NC(=O)c3cccs3)cc2)CC1` gave TDP1 cell CPT inconclusive, HT1080-NT tox -10%, HT1080 IDH1KD tx -22%, IL-1B inflam inh -4 and TDP1 cell noCPT inconclusive.
Cc1cccnc1NC(=S)Nc1ccc(Cl)c(Cl)c1 was read as TDP1 cell CPT -11%, HT1080-NT tox -6%, HT1080 IDH1KD tx -4%, IL-1B inflam inh 0 and TDP1 cell noCPT inconclusive.
`CCC(C)(C)NC(=O)C(c1cccc(OC)c1OC)N(C(=O)CCC(=O)Nc1cc(C)on1)C(C)C` (stereo unspecified) gave TDP1 cell CPT 0%, HT1080-NT tox 0%, HT1080 IDH1KD tx 2%, IL-1B inflam inh 12 and TDP1 cell noCPT -15%.
`COc1ccc(C(CNC(=O)COc2ccccc2C)N2CCOCC2)cc1` (stereo unspecified) gave TDP1 cell CPT 21µM*, HT1080-NT tox 1%, HT1080 IDH1KD tx 12%, IL-1B inflam inh 0 and TDP1 cell noCPT 16µM*.
For O=C(NCCCCc1ccccc1)C1CC(c2cc(C(F)(F)F)cc(C(F)(F)F)c2)=NO1 (stereo unspecified) the results were TDP1 cell CPT -6%, HT1080-NT tox 7%, HT1080 IDH1KD tx 5%, IL-1B inflam inh -18 and TDP1 cell noCPT -20%.

High-throughput results deposited in PubChem by National Center for Advancing Translational Sciences (NCATS).
